Measurements as given in PubChem BioAssay AID1850 (Southern Research Specialized Biocontainment Screening …, 2009).
In all, about 310,000 compounds went through this assay and about 1,000 (0.32%) were called active. Not all results are given here. Results with a measured potency or affinity are listed apart. A number with no mark means an inactive call. The rule behind the calls is not given here.

Assay: Inhibition of PhoP regulon, Salmonella typhi GFP reporter cells, confirmation, 4 h (AID 1850);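 note: 0% = induced wells with vehicle and 100% = uninduced wells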
Conditions: Salmonella Typhi PhoP-promoter GFP reporter, fluorescence, at 50 µM, stronger effect = higher value

Structure (SMILES) | inhibition [%]
CC(/C=N\NC(=O)CN1CCN(S(=O)(=O)c2ccc(C)cc2)CC1)=C\c1ccccc1 | -12
CCOC(=O)[C@H]1[C@H]2COc3ccccc3[C@@H]2N2C(=O)c3ccccc3NC(=O)[C@@]12C | -4.39
CCCOc1ccc(-c2nc(N3CCN(C)CC3)c3ccccc3n2)cc1 | 9.86
O=C(O)COc1ccccc1C(Nc1ccccn1)c1cc(Cl)c2cccnc2c1O (stereo unspecified) | -6.17
O=C(NC(c1ccccc1)c1cc(Cl)c2cccnc2c1O)c1cccnc1 (stereo unspecified) | -1.98
CC(=O)c1ccc(OCC(O)CN2CCN(CCO)CC2)cc1 (stereo unspecified) | -2.27
O=C(COC(=O)CCCN1C(=O)c2cccc3cccc(c23)C1=O)Nc1cccc(C(F)(F)F)c1 | -5.09
Cc1ccc(OCCCNC2CCCC2)cc1 | 2.57
CCOc1ccc(OCCNC2CCCC2)cc1 | 6.72
O=C(Oc1c(CN2CCOCC2)cc(Cl)c2cccnc12)c1ccccc1Cl | 4.13
COCc1cc(CN2CCCC2)c(O)c2ncccc12 | -3.73
Oc1c(CN2CCN(c3ccccc3)CC2)cc(Br)c2cccnc12 | -1.71
O=C(Oc1c(CN2CCOCC2)cc(Cl)c2cccnc12)c1cccs1 | -0.05
O=C(Nc1ccc(-c2nc3cccnc3s2)cc1)c1cccnc1Cl | 16.9
CC(=O)Nc1ccc(S(=O)(=O)N2CCN(c3cc(C)nc4ncnn34)CC2)cc1 | -16.9
O=C(Nc1ccccc1)Nc1ccc(F)cc1F | -5.6
CC(=O)Nc1cccc(NC(=S)Nc2ccc(F)cc2F)c1 | 4.43
CN(C)CCCN(C(=O)c1sc2ccccc2c1Cl)c1nc2ccc(F)cc2s1 | -7.99
CCN(CC)CCN(C(=O)c1ccc2c(c1)CCCC2)c1nc2ccc(C)cc2s1 | -8.88
Cc1ccc(C(=O)N(CCCN(C)C)c2nc3ccc(Cl)cc3s2)cc1C | 9.54
CN(C)CCCN(C(=O)C1=COCCO1)c1nc2ccc(Br)cc2s1 | -8.06
Cc1cccc2sc(N(CCCN(C)C)C(=O)c3sc4ccccc4c3Cl)nc12 | -4.13
CN(C)CCCN(C(=O)c1ccc2c(c1)CCCC2)c1nc2ccc(F)cc2s1 | 16.4

Structure (SMILES) | inhibition [%]
CN(C)CCN(C(=O)C1=COCCO1)c1nc2ccc(F)cc2s1 | -3.62
CCOc1ccc2nc(N(CCCN(C)C)C(=O)c3ccc4c(c3)CCCC4)sc2c1 | 2.97
Cc1cccc(Cl)c1OCCN1CCCC1 | -6.23
O=C(NCCN1CCOCC1)/C(=C/c1ccc(Cl)cc1)NC(=O)c1ccccc1 | 0.05
COc1cc(CCC(=O)OCC(=O)Nc2ccc(C)cc2Cl)cc(OC)c1OC | -0.48
Cc1ccc(S(=O)(=O)Nc2nncs2)cc1 | -8.26
CC(CCN1CCN=C1Nc1ccccc1)c1ccccc1 (stereo unspecified) | 0.31
COc1ccccc1CNC(=O)CCC(=O)N1C[C@H]2C[C@@H](C1)c1cccc(=O)n1C2 | 0.48
CCOCC(=O)Nc1nnc(SCCOC)s1 | -8.99
CC(=O)NC(CC(=O)c1ccc([N+](=O)[O-])cc1)C(Cl)(Cl)Cl (stereo unspecified) | -10.7
O=C(CC(n1cncn1)C(Cl)(Cl)Cl)c1ccc([N+](=O)[O-])cc1 (stereo unspecified) | -2.18
O=C(CSC1=NC(=O)C(c2ccccc2)C(=O)N1)Nc1ccccc1[N+](=O)[O-] (stereo unspecified) | 0.46
Cc1ccccc1-n1ncc2c1CC(C)(C)CC2NC(=O)C1CCC1 (stereo unspecified) | 6.32
N/C(=N\OS(=O)(=O)c1ccc(Cl)cc1)c1ccncc1 | -3.25
N/C(=N\OC(=O)c1ccc(Cl)cc1)c1cccnc1 | 8.82
N/C(=N\OS(=O)(=O)c1ccc2ccccc2c1)c1ccncc1 | 9.71
N/C(=N\OC(=O)COc1ccc2ccccc2c1)c1cccnc1 | -4.96
N/C(=N\OC(=O)c1ccccc1)c1cccnc1 | -1.82
N/C(=N\OS(=O)(=O)c1ccccc1)c1ccncc1 | 6.44
O=C(COC(=O)c1ccc([N+](=O)[O-])o1)Nc1cccc(S(=O)(=O)N2CCCCC2)c1 | 9.11
CC(=O)N(C)c1ccc(NS(=O)(=O)c2cc(Cl)ccc2Cl)cc1 | -11.6
CCOC(=O)C1C(=O)C=C(c2cccs2)CC1c1ccccc1C (stereo unspecified) | -6.96
CC1CN(C)C(C)CC1OC(=O)C(c1ccccc1)c1ccccc1 (stereo unspecified) | -11.9
